Experiment in all cases: NCI-60 one-dose screen, 48 h (100 = growth as untreated, 0 = no growth, -100 = all killed)
The test system of test [1] is NCI-H522 lung. To be noted: 10 µM unless noted.
Test [2] relates to COLO 205 colon. To be noted: 10 µM.
In test [3] the test system is MALME-3M melanoma. To be noted: 10 µM unless noted.
The test system of test [4] is HCT-15 colon. To be noted: 10 µM.
For test [5], the system named is SNB-19 CNS. To be noted: 10 µM unless noted.
Test [6] concerns SK-MEL-5 melanoma. The conditions noted are these: 10 µM unless noted.
The subject of test [7] is LOX IMVI melanoma. The conditions noted are these: 10 µM unless noted.
In test [8] the test system is EKVX NSCLC. To be noted: 10 µM unless noted.
Test [9] relates to SN12C renal. To be noted: 10 µM unless noted.
The test system of test [10] is CCRF-CEM leukemia. To be noted: 10 µM unless noted.
In test [11] the test system is MOLT-4 leukemia. The conditions noted are these: 10 µM.
For test [12], the system named is SR leukemia. To be noted: 10 µM.
Test [13] has as its system OVCAR-8 ovarian. To be noted: 10 µM unless noted.
Test [14] has as its system IGROV1 ovarian. The conditions noted are these: 10 µM.
The test system of test [15] is MDA-MB-435 melanoma. The conditions noted are these: 10 µM unless noted.
The test system of test [16] is HCC-2998 colon. To be noted: 10 µM unless noted.
The subject of test [17] is HOP-92 NSCLC. The conditions noted are these: 10 µM unless noted.
The test system of test [18] is TK-10 renal. To be noted: 10 µM unless noted.
Test [19] deals with RPMI-8226 leukemia. To be noted: 10 µM unless noted.

This is part of a sample that, as a whole, favours compounds with a hit. Of some 83,000 tested, about 20% had one in any assay.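 Cells were grown in 96-well plates and exposed to the test compound at a single concentration for 48 hours; results are reported as percent growth, with values below 10 considered active.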 Unmarked numbers belong to inactive results. Active and inactive are the calls of the source.

`ClCCN(CCCl)c1ccc(C=NCCc2c[nH]c3ccccc23)cc1`: the growth is 92.4% in [1]; 106% in [2]; 76.7% in test [3]; 90.3% in [4]; 89.8% in test [5]; 75.8% in test [6]. Also, the growth in test [7] is 74.7%; in test [8] it was 106%; in [9] it was 62.7%; in test [10], 54.1%; in [11], 63.1%; in [12] it was 31.9%. The growth was 74.8% in [13], 84.2% in test [14], 110% in [15] and 91.8% in [16].

With `Cc1cccc(N(C)c2cccc3c2C(=O)[Se]C3)c1C`, the growth in test [17] is 81.4%; in test [2] it was 27.1%; in test [3], 63.7%; in test [4], 31.6%; in [6] it was 66%; in test [7], 38.2%. The growth in [8] was 19.9%; in test [18], 62.8%; in test [10], 56.1%; in test [11], 67.9%; in test [12] it was 4.83% (active); in test [19], 81.9%. For the same compound, the growth in [13] was 20.2%; in [14], 28.2%.

As to `CCC(/C=C(C)/C=C/C(=O)c1c(O)c(-c2ccc(O)cc2)c[nH]c1=O)CO` (centres undefined), the growth in test [17] was 26.2%; in test [2] it was 124%; in test [6] it was 99.9%; in test [7], 87.2%; in test [8] it was 89.2%; in test [9], 91.7%. Besides, the growth is 130% in test [18]; 7.28% (active) in [10]; 31.5% in [11]; 80.9% in test [15]; 106% in test [16].

`CN=C(NN)NN`: the growth in [1] is 107%; in test [2], 129%; in [3], 103%; in test [4], 104%; in test [5], 121%; in [6], 107%. The growth in [7] was 98.1%; in test [8], 97%; in [9] it was 113%; in test [18], 125%; in test [10], 87.2%; in [11] it was 102%. The growth in test [12] is 94.8%; in test [19] it was 91.6%; in test [13] it was 99.3%; in test [14] it was 112%; in [15] it was 99.8%; in [16], 103%.

The values above are taken from PubChem BioAssay (NCI).
